# Screening data deposited in PubChem by National Center for Advancing Translational Sciences (NCATS).
# HT1080 IDH1KD tx – toxicity to HT-1080 IDH1 knockdown cells (counter line) | HT-1080 IDH1 knockdown viability, ATP luminescence, 48 h | Potency, µM (top dose mostly 46.1 µM), without a hit: at the highest dose activity, negative = toxicity, hits mostly cytotoxic | 360,000 compounds, 2% hits;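 note: 0% = DMSO wells and -100% = cell-free medium wells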
#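 % activity derives from luminescence (CellTiter-Glo), normalised to DMSO and no-cell wells. HT-1080-IDH1KD cells, 750/well, had 48 h compound exposure at 37 °C.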
# ATXN viability – reduces viability in counter-screen for ATXN expression inhibitors; S2 cells (HEK-293 line with an ATXN2-luciferase reporter) viability, CellTiter-Fluor protease fluorescence, 24 h; Potency, µM (doses to about 56.7 µM), hits mostly cytotoxic; 400,000 compounds, 0.49% hits; AID 651635; note: nearly all actives have a fitted effect of over 40% in size
# KB-3-1 tox – KB-3-1 parental cell cytotoxicity | 400,000 compounds, 1.4% hits | Potency, µM (top dose mostly 46.1 µM), usual class: cytotoxic | KB-3-1 viability, CellTiter-Glo ATP luminescence, 72 h | AID 1347075; note: % is set by controls: 0 for no effect and ±100 for the full control effect; nearly all actives have a fitted effect of over 60% in size
#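 Using CellTiter-Glo luminescence, growth of non-resistant KB-3-1 adenocarcinoma cells is assessed 72 h after pin-tool compound addition at 37 °C. Normalized responses across the concentration series yield fitted curves.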
# ATXN2 expr inh – inhibitors of ATXN2 expression | HEK-293 ATXN2-luciferase reporter, luminescence, 24 h | Potency, µM (titrated, usually from 57 µM), without a hit: at the top dose activity change, negative = inhibition, usual class: inhibitors | 360,000 compounds, 0.72% hits; note: % is set by controls: 0 for no effect and ±100 for the full control effect; nearly all actives have a fitted effect of over 55% in size
#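 ATXN2-luciferase reporter cells (luciferase flanked by upstream and downstream ATXN2 gene portions) were treated 24 h at 37 °C with compounds at up to 57 uM. SteadyGlo luminescence gave expression; GF-AFC fluorescence gave viability.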
# KB-V1 cytotox – kills drug-selected multidrug resistant KB-V1 cells. AID 1347076. Potency, µM (top dose mostly 46.1 µM), most hits filed as cytotoxic. 400,000 compounds, 3.4% hits. KB-V1 MDR cells viability, CellTiter-Glo, 72 h; note: % is set by controls: 0 for no effect and ±100 for the full control effect; nearly all actives have a fitted effect of over 60% in size
#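 Potencies derive from concentration-effect curves fitted to normalized luminescence (CellTiter-Glo) of KB-V1 cells treated for 72 h at 37 degrees C in phenol-red-free DMEM containing 10% FBS.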
# HT1080-NT tox – kills 2HG-producing HT-1080-NT fibrosarcoma cells. 360,000 compounds, 1.6% hits. HT-1080-NT fibrosarcoma viability, CellTiter-Glo ATP luminescence, 48 h. Potency, µM (top dose mostly 46.1 µM), without a hit: top-dose activity, negative = less viability, actives largely listed as cytotoxic. AID 686970;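 note: NT is the 2HG producing partner of a matched IDH1 knockdown line; 0% = DMSO-treated cells and -100% = media-only wells without cells; nearly all actives have a fitted effect of over 55% in size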
#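 Fibrosarcoma NT cells, 750 per well in 5% FBS RPMI, were exposed to compound for 48 hours. Viability: CellTiter-Glo luminescence.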
# * hit, by the source's call; i = inactive; ? = inconclusive; nt = no result shown; ! = a repeat was not active; [ ] = another dose, or the depositor's remark. In the library only some 6.2% were active in any assay of this set; here they are far more common. Calls come from the whole dose curve; as a rule, active = well fitted curve in the direction sought with a large enough effect; inconclusive = small, poorly fitted or top-dose-only effect, or another doubt; inactive = no such curve, though single readings can be large; an effect the other way counts as inactive or inconclusive. Potency is the fitted concentration of half-maximal effect.
SMILES,HT1080 IDH1KD tx,ATXN viability,KB-3-1 tox,ATXN2 expr inh,KB-V1 cytotox,HT1080-NT tox
Cc1c(C(=O)c2cccc3ccccc23)c2cccc3c2n1[C@H](CN1CCOCC1)CO3,9.2µM*,?,?,?,?,15µM*
CCOc1ccc(N(C(C)C(=O)Nc2cc(Cl)ccc2OC)S(C)(=O)=O)cc1 (stereo not drawn),nt,?,3.7µM*,-18%,?,nt
Oc1ccc(Cl)cc1Cc1cc(Cl)ccc1O,23µM*,?,i,28µM*!,?,16µM*
Clc1ccc(C[n+]2c(-c3ccccc3)cc(-c3ccccc3)cc2-c2ccccc2)cc1,10µM*,10µM*,10µM*,?,i,16µM*
CCCCn1c(=O)c(C(=O)NCc2ccccc2OC)c(O)c2ccccc21,4%,i,23µM*,-18%,?,23%
CC(=O)c1cn(CC(=O)NCCc2c[nH]c3ccccc23)c2ccccc12,-12%,i,?,nt,15µM*,-5%
Cc1cccc(OCC(=O)Nc2cc(-c3ccccc3F)nn2-c2ccccc2)c1,nt,?,i,-23%,i,nt
COc1ccc(-n2nnnc2C(c2ccccc2OC(F)(F)F)N2CCC(n3c(=O)[nH]c4ccccc43)CC2)cc1 (stereo not drawn),?,?,?,?,i,?
Cc1cccc(N2C(=O)NC(=O)/C(=C\c3cnc(-c4ccccc4)nc3)C2=O)c1,16%,?,i,5%,i,29%
O=C(NC1CC1)c1cn(Cc2ccccc2)nc1-c1ccccc1,0%,i,i,9%,i,5%
CCOP(=O)(OCC)C(C)NC(=O)N(CCCl)N=O (stereo not drawn),nt,nt,nt,13%,nt,nt
CCC(=O)N1CC(=O)Nc2ccc(C)cc2C1c1ccc(F)cc1 (stereo not drawn),nt,i,i,3%,i,nt
CC[C@@]1(O)C(=O)OCc2c1cc1n(c2=O)Cc2cc3c(NC(=O)CN)cccc3nc2-1,1.8µM*,nt,i,0.34µM*,i,2.3µM*
C[C@H]1CCCC(=O)CCC/C=C/c2cc(O)cc(O)c2C(=O)O1,6%,?,i,?,16µM*,0%
Cc1cc(-c2ccccc2)cc(-c2ccccc2)[n+]1CCc1ccccc1,-88%,?,?,?,i,-92%
CCc1nc2ccc(Br)cc2c(=O)n1-c1ccccc1C(F)(F)F,0%,i,i,-9%,i,2%
O=c1oc2ccccc2c(O)c1Cc1c(O)c2ccccc2oc1=O,nt,i,nt,-7%,nt,nt
C=CCn1c(O)c(N=Nc2c(C)n(C)n(-c3ccccc3)c2=O)c(=O)[nH]c1=S,-14%,?,?,?,3.3µM*,-7%
COc1ccccc1C1SCC(=O)Nc2c1c(C)nn2-c1cccc(C)c1 (stereo not drawn),nt,i,i,-18%,i,nt
Cc1ccsc1-c1nc(CSCC(=O)N2CCC3(CC2)OCCO3)c(C)o1,-11%,i,i,1%,?,0%
COC(=O)C1=C(c2ccc(OCc3ccccc3)cc2)C[C@@H]2CC[C@H]1N2C(=O)NCCN1CCOCC1,-10%,i,i,-26%,i,-16%
Cc1nc2nc(SCC(=O)N3CCC4(CC3)OCCO4)nn2c(C)c1Cc1ccccc1,2%,i,?,1%,26µM*,4%
O=C(CN1C(=O)CN=C(c2ccccc2)c2ccccc21)Nc1cccc(C(F)(F)F)c1,nt,nt,i,?,i,nt
O=c1[nH]/c(=C\c2ccc(N(CCCl)CCCl)cc2)c(=O)[nH]/c1=C\c1ccc(N(CCCl)CCCl)cc1,nt,nt,?,nt,i,nt
Cn1c(O)c(C(=Nc2ccccc2)SCc2ccccc2Cl)c(=O)n(C)c1=O,13µM*,?,18µM*,-22%,?,?
SMILES,HT1080 IDH1KD tx,ATXN viability,KB-3-1 tox,ATXN2 expr inh,KB-V1 cytotox,HT1080-NT tox
Cc1ccc(OCC(=O)Nc2ccc(Cl)cc2C(=O)c2ccccc2)cc1,7%,i,i,0%,?,16%
O=C(CNC(=O)OCc1ccccc1)Nc1ccc(Br)cc1C(=O)c1ccccc1,?,i,?,6%,10µM*,?
CCn1c(CN2CCN(C)CC2)nc2ccccc21,nt,i,i,-6%,i,nt
Cc1ccc(Cn2cc(C=O)c(-c3ccc(C)cc3)n2)cc1,1%,i,i,59%,16µM*,7%
C=CCn1c(O)c(C(C)=Nc2ccc(N(C)C)cc2)c(=O)[nH]c1=O,-19%,i,?,16%,i,-4%
O=C(CCN1CCN(CCO)CC1)N1c2ccccc2Sc2ccc(C(F)(F)F)cc21,-27%,i,i,-22%,i,-8%
N#CC1=C(N)Oc2c(c(=O)oc3ccccc23)C1c1ccncc1 (stereo not drawn),-2%,i,i,8%,i,-2%
CCOc1ccc2nc(N3CCC(C(=O)N4CCC5(CC4)OCCO5)CC3)sc2c1,-27%,i,?,14%,2.9µM*,-26%
CN1CCC(N(C)c2nc(-c3ccccc3)nc3ccccc23)CC1,-2%[9.24 µM],i,i,?,i,16µM*
COc1ccc(C(=O)Nc2ccccc2-c2nnn(CC(=O)Nc3ccc4c(c3)OCCO4)n2)cc1,2%,?,i,-3%,?,-1%
O=C(Nc1cccc(Br)c1)Oc1cccc2cccnc12,?,?,?,6.3µM*,?,16µM*
COc1ccccc1NC(=O)Oc1cccc(OC(=O)c2ccccc2)c1,4%,?,i,nt,i,-1%
COP(=S)(OC)Oc1ccc(S(=O)(=O)N(C)C)cc1,nt,i,nt,-4%,nt,nt
COc1ccc(CC2NCCc3cc(OC)c(OC)cc32)cc1OC (stereo not drawn),nt,nt,nt,-10%,nt,nt
COC(=O)C1=C(c2cc3ccccc3s2)C[C@@H]2CC[C@H]1N2C(=O)N1CCOCC1,8.2µM*,?,?,?,i,9.2µM*
O=C(OC1CCN(CCCl)CC1)C(c1ccccc1)c1ccccc1,-22%,i,i,-2%,i,-25%
NC(Cc1ccc(F)cc1)c1csc(Nc2ccccn2)n1 (stereo not drawn),23µM*,i,i,?,?,?
Cc1cc(/C=C/c2ccnc3ccccc23)ccc1N(CCCl)CCCl,nt,nt,?,nt,i,nt
Cc1ccc(-c2nnc(Nc3ccc(O)cc3)c3ccccc23)cc1S(=O)(=O)N1CCOCC1,nt,?,?,?,i,nt
